Measured values as given in PubChem BioAssay AID1568 (National Center for Advancing Translational Sciences (NCATS), 2009).
Records with an inconclusive call do not appear. Active and inactive are the calls of the source. Calls come from the whole dose curve; as a rule, active = well fitted curve in the direction sought with a large enough effect; inconclusive = small, poorly fitted or top-dose-only effect, or effect the other way, or another doubt; inactive = no such curve, though single readings can be large or run the other way.

test: Cell Viability Secondary Assay to Characterize qHTS Inhibitors of the Interaction of Thyroid Hormone Receptor and Steroid Receptor Coregulator 2; conditions: cell viability counter-screen, qHTS titration; series mostly up to 29.9 µM; activity change, negative = cytotoxicity: at the top concentration
Source text: NIH Molecular Libraries Probe Production Network [MLPCN]
NIH Chemical Genomics Center [NCGC]
Assay Provider: R. Kip Guy, St. Jude Children's Research Hospital
Thyroid receptor (TR) regulates many homeostatic processes including basal metabolism, cardiovascular function, body weight, and lipid trafficking. TR modulators are potential therapeutics for obesity and hyperlipidemias but current thyroid analogs have undesirable side effects, particularly cardiac stimulation. This secondary assay characterized selected actives identified in the qHTS for Inhibitors of the Interaction of Thyroid Hormone Receptor and Steroid Receptor Coregulator 2. The human follicular thyroid carcinoma cell line WRO (kindly provided by Dr. M. D. Ringel) stably expresses TRbeta and a luciferase reporter gene fused to TR response element. The effect of compounds on the viability of these cells was assessed by measuring ATP levels. Compounds that reduce cell viability are likely cytotoxic.
NCGC Assay Protocol Summary:
Cells were maintained in RPMI 1640 culture medium supplemented with 10% heat-inactivated FBS, 0.33 mg/ml hygromycin, 0.33 mg/ml geneticin, 50 units/ml penicillin, 50 ug/ml streptomycin. Cells were harvested and resuspended at 330,000 cells/ml in assay medium (50% DMEM 50% F-12 medium without Phenol-Red (Cellgro #16-405-CV), L-glutamine, 10% heat inactivated and charcoal treated FBS, 100 uM non-essential amino acid, 50 units/ml penicillin, 50 ug/ml streptomycin). Cells were dispensed at 10,000 cells/30 ul/well into 384 well plates (Corning 3917) and incubated 12 h at 37 C and 5% CO2. Compounds and T3 (100nM final concentration) were added using a pin tool and plates were incubated 16 h incubation at 37 C and 5% CO2. Following incubation, plates were equilibrated at ambient temperature for 30 min, 20 ul of CellTiter-Glo (Promega) was added and luminescence was detected by an EnVision (PerkinElmer).

Row | Structure (SMILES) | Potency | activity change, negative = cytotoxicity
1 | CN1CC[C@@]2(C)c3cc(O)ccc3N(C)C2O1 (stereo not given in full) | 14.1 µM (active) | –
2 | O=C(O)CC1OCC=C2CN3CCC45C6=CC(=O)C(=O)C([N+](=O)[O-])=C6NC4C1C2CC35 (stereo not given) | – | -16.5% (inactive)
3 | Cc1[nH]n(-c2ccccc2)c(=O)c1C(c1ccc([N+](=O)[O-])cc1)c1c(C)[nH]n(-c2ccccc2)c1=O | – | -29.6% (inactive)
4 | CCCCCn1c(N)c(C(=O)NCc2cccs2)c2nc3ccccc3nc21 | – | -10.1% (inactive)
5 | COP(=S)(OC)Oc1ccc([N+](=O)[O-])cc1 | 31.6 µM (active) | –
